# From article PMC7862700, “An all-to-all approach to the identification of sequence-specific readers for epigenetic DNA modifications on cytosine”
# What was measured:
# Assay in all cases: DAPPL (digital affinity profiling via proximity ligation, sequencing); 10 mM Tris-HCl pH 7.5, 50 mM NaCl, 1 mM DTT, 4% glycerol, room temperature, 30 min; GST-TFs on glutathione beads, 16-mer random dsDNA library, 0.1% formaldehyde crosslink after washing; high values mean tight binding
# Conditions in all cases: protein: recombinant; tags: N-terminal GST; dsDNA, one strand shown
# ELK4 = biological target: T1, ELK4 (Homo sapiens, UniProt P28324-2 1-405)
# T1 sequence: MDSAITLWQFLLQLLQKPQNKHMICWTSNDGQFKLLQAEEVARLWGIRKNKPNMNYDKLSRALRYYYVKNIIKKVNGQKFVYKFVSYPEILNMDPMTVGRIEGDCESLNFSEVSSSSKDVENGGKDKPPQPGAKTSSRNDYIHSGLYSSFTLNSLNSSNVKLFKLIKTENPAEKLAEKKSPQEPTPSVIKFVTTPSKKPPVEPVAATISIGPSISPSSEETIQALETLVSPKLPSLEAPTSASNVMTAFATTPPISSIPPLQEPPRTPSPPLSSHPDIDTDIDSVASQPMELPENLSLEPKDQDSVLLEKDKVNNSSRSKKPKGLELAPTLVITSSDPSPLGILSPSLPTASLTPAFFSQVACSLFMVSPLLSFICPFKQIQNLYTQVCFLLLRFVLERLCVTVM
# In short: (§1)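 A tag-only sample was pooled with DNA-barcoded human transcription factors that had been expressed in yeast as GST fusions and captured on glutathione beads. The pools were incubated for 30 min at room temperature with 200 nmole of a random double-stranded 16-mer DNA library in Tris/NaCl/DTT/glycerol buffer, then washed, crosslinked with 0.1% formaldehyde, proximity-ligated (BsaI/T4 ligase, 1 h, 37 °C), PCR-amplified and sequenced on an Illumina NextSeq500. Binding signal is each hexamer's read frequency for a factor divided by its frequency for the tag-only sample.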
# ELF4 = ELF4 (Homo sapiens, UniProt Q99607 1-663)
# In short: as §1
# ETV2 = biological target: T2, ETV2 (Homo sapiens, UniProt O00321 1-342)
# T2 sequence: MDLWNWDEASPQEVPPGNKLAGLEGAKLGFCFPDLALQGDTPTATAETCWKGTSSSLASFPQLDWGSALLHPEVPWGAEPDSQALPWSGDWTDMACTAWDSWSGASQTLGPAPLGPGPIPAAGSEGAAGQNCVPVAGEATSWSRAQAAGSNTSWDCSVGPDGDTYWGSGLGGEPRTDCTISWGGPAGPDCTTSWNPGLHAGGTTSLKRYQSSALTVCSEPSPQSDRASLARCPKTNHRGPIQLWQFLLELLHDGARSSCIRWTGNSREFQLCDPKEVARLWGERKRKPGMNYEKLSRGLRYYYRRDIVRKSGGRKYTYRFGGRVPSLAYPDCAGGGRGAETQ
# In short: as §1
# ELF3 = biological target: T3, ELF3 (Homo sapiens, UniProt P78545 1-371)
# T3 sequence: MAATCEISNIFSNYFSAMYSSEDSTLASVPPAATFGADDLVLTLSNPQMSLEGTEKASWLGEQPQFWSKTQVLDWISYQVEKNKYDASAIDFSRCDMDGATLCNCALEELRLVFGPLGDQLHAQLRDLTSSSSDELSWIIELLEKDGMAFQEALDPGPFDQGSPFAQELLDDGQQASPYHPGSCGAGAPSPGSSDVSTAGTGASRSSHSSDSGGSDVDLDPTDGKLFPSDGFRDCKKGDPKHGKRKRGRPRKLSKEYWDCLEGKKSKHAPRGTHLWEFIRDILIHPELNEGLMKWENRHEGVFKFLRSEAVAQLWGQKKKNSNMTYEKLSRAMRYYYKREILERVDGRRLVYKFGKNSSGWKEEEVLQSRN
# In short: as §1
# ERF = biological target: T4, ERF (Homo sapiens, UniProt P50548 1-548)
# T4 sequence: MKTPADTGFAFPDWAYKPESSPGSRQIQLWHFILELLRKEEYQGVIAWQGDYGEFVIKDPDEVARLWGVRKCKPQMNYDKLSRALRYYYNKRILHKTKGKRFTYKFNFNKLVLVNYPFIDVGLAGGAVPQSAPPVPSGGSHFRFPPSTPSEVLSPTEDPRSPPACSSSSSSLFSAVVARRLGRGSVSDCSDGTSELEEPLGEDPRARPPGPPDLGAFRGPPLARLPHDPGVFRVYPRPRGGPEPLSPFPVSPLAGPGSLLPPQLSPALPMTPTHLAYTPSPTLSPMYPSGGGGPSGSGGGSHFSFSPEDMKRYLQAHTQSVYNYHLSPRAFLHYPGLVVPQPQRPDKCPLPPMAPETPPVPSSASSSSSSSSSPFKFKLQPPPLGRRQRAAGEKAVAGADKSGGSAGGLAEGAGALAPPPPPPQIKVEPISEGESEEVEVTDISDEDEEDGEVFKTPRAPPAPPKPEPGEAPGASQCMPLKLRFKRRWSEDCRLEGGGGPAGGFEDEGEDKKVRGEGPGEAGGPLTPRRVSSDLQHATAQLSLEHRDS
# In short: as §1
# ETV3L = biological target: T5, ETV3L (Homo sapiens, UniProt Q6ZN32 1-361)
# T5 sequence: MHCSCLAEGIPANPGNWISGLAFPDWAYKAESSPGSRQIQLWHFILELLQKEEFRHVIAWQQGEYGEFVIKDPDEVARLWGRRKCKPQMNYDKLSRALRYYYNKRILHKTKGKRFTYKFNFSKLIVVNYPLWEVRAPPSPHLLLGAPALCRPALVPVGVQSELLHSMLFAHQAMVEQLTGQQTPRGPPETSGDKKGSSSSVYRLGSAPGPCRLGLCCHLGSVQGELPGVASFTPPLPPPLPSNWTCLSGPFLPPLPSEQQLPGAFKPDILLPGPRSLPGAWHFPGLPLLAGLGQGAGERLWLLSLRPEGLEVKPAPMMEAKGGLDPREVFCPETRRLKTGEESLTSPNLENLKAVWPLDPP
# In short: as §1
# ETS2 = biological target: T6, ETS2 (Homo sapiens, UniProt P15036 1-469)
# T6 sequence: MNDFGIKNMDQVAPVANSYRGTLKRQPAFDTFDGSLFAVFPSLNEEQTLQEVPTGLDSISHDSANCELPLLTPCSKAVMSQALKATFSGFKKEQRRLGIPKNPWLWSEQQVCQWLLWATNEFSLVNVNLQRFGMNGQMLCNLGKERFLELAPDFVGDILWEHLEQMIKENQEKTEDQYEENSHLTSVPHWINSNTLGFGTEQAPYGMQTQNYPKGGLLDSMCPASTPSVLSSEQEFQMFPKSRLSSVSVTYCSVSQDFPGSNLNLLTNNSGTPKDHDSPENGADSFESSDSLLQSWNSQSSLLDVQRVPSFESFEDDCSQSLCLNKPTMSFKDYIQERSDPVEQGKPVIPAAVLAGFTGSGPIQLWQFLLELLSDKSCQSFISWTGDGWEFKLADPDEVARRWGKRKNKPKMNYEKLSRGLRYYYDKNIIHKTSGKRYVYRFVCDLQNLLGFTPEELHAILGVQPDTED
# In short: as §1
# SPDEF = biological target: T7, SPDEF (Homo sapiens, UniProt O95238 1-335)
# T7 sequence: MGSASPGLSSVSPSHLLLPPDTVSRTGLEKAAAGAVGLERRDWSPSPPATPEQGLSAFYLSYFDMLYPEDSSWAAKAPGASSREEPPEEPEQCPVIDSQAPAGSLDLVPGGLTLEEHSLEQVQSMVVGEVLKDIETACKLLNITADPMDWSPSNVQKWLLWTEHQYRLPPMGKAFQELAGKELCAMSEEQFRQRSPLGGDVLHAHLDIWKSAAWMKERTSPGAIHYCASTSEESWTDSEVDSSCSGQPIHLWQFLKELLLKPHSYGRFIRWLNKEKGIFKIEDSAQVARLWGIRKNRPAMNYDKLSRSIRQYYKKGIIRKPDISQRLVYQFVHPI
# In short: as §1
# ETV7 = biological target: T8, ETV7 (Homo sapiens, UniProt Q9Y603 1-341)
# T8 sequence: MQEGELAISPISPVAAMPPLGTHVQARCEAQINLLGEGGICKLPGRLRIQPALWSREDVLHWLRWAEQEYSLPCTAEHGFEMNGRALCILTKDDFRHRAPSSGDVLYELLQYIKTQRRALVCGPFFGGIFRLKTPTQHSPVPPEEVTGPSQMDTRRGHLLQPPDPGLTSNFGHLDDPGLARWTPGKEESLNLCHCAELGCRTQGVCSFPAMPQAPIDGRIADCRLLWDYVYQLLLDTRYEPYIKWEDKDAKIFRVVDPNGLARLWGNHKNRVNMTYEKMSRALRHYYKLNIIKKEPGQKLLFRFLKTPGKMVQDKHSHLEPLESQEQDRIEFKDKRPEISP
# In short: as §1
# ELF5 = biological target: T9, ELF5 (Homo sapiens, UniProt Q9UKW6-2 1-255)
# T9 sequence: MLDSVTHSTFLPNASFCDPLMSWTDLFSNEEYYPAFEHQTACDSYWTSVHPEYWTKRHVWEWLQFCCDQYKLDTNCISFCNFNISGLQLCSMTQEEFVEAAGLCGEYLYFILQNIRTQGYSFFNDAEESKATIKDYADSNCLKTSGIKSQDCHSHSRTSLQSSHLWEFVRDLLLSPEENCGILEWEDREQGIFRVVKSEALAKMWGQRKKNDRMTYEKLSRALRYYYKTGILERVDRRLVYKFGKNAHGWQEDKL
# In short: as §1
# ETV6 = ETV6 (Homo sapiens, UniProt P41212 1-452)
# In short: as §1
# SPIB = SPIB (Homo sapiens, UniProt Q01892 1-262)
# In short: as §1
# ELF4, sequence (Q99607 whole entry): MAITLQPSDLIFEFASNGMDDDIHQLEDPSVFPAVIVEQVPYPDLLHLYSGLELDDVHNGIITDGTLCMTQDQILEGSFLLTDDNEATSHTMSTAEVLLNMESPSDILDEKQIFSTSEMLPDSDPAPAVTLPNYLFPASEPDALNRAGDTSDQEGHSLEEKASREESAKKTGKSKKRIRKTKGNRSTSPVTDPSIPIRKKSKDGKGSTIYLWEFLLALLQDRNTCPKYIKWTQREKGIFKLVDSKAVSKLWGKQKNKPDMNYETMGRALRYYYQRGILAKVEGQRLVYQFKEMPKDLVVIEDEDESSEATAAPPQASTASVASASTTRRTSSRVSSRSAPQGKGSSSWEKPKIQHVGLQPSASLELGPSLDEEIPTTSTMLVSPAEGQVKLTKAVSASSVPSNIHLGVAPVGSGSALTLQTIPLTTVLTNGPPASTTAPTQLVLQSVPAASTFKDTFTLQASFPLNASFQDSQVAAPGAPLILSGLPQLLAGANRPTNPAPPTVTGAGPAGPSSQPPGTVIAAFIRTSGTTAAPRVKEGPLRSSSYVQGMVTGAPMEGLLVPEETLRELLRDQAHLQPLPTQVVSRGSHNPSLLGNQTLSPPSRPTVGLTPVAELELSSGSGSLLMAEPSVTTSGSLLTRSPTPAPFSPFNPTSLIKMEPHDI
# ETV6, sequence (P41212 whole entry): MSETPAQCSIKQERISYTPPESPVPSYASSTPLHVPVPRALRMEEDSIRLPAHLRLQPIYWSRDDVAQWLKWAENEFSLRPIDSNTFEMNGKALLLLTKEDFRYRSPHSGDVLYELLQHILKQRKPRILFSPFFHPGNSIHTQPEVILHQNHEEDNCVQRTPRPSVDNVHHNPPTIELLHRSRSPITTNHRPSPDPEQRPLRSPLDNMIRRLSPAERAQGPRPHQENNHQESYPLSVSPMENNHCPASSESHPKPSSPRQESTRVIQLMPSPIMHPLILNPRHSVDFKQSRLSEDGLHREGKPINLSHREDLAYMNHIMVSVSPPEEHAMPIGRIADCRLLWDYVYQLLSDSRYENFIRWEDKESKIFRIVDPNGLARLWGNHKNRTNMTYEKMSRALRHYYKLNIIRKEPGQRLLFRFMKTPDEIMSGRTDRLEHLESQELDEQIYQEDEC
# SPIB, sequence (Q01892 whole entry): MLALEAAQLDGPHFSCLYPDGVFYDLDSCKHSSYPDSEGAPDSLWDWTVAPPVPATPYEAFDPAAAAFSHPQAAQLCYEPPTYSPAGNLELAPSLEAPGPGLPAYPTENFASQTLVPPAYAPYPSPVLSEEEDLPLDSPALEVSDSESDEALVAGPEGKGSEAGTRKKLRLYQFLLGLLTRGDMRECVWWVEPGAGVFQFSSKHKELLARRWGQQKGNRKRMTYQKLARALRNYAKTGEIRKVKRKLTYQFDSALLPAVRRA
sequence,measurement,setting,value
GCAAGC,binding signal,ELK4,"1.07 fold enrichment (6-mer frequency, TF over GST control)"
GAATGC,binding signal,ELF4,"1.05 fold enrichment (6-mer frequency, TF over GST control)"
same,binding signal,ETV2,"1.04 fold enrichment (6-mer frequency, TF over GST control)"
same,binding signal,ELF3,"1.06 fold enrichment (6-mer frequency, TF over GST control)"
same,binding signal,ERF,"1.04 fold enrichment (6-mer frequency, TF over GST control)"
same,binding signal,ETV3L,"1.01 fold enrichment (6-mer frequency, TF over GST control)"
same,binding signal,ETS2,"1.05 fold enrichment (6-mer frequency, TF over GST control)"
same,binding signal,SPDEF,"1.04 fold enrichment (6-mer frequency, TF over GST control)"
same,binding signal,ETV7,"1.03 fold enrichment (6-mer frequency, TF over GST control)"
same,binding signal,ELF5,"1.07 fold enrichment (6-mer frequency, TF over GST control)"
same,binding signal,ETV6,"1.01 fold enrichment (6-mer frequency, TF over GST control)"
ACAGTT,binding signal,ELK4,"1.02 fold enrichment (6-mer frequency, TF over GST control)"
CCGCGG,binding signal,SPIB,"1.04 fold enrichment (6-mer frequency, TF over GST control)"
same,binding signal,ELF4,"1.01 fold enrichment (6-mer frequency, TF over GST control)"
